For 4 compounds, outcome and AC50 results are on record in PubChem BioAssay (EPA / NIEHS).

Activity calls are given as the source filed them. Rule for the calls: active = hit-call score of the fitted dose curve at least 0.9, where 1 is the maximum; inactive = score below 0.9.

The term AC50 denotes the midpoint of the concentration-response curve, whichever way the signal moves.

A short description of test [1]: ATG_GLI_CIS: Attagene CIS-FACTORIAL HepG2 Assay for human Zinc Finger Protein GLI1 (AID 2282945). The conditions noted are these: HepG2, Attagene cis-factorial reporter mRNA, GLI element; actives raise or lower the signal. The procedure, abridged:
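HepG2 cells transiently transfected with cis-promoter multiplexed reporter units report endogenous transcription factor activity. After 24 h chemical exposure, reporter mRNA was quantified by RT-PCR, 6-FAM labelling, HpaI digestion and capillary electrophoresis, with bidirectional fitting against DMSO.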

The target in test [2] is Bile acid receptor (Homo sapiens) (UniProt Q96RI1). Put plainly: ATG_IR1_CIS: Attagene CIS-FACTORIAL HepG2 Assay for human Nuclear Receptor Subfamily 1 Group H Member 4 (NR1H4), IR1 submotif (AID 2282946). To be noted: IR1 reporter transcription, actives raise or lower the signal. Summed up: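 Transient MRTU transfection, HepG2; 24 h dosing; RNA → RT-PCR → 6-FAM primer extension → HpaI digest → capillary electrophoresis fluorescence. Gain/loss of signal fitted relative to DMSO.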

A short description of test [3]: ATG_GRE_CIS: Attagene CIS-FACTORIAL HepG2 Assay for human Glucocorticoid Response Elements (GRE) (AID 2282947). The conditions noted are these: HepG2 GRE cis-reporter, Attagene multiplex mRNA; actives raise or lower the signal. The procedure, abridged:
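HepG2 cells transiently transfected with multiple cis-promoter reporter units measure endogenous TF activity; 24 h compound exposure. Reporter mRNA quantified by RT-PCR, FAM labelling, HpaI digestion and capillary electrophoresis; bidirectional fit vs DMSO baseline.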

Test [4] is described as follows: ATG_ISRE_CIS: Attagene CIS-FACTORIAL HepG2 Assay for human Interferon Regulatory Factor 1 (IRF1) binding to an Interferon-Stimulated Response Element (ISRE) (AID 2282948). The conditions noted are these: HepG2 ISRE cis-reporter (Attagene), mRNA transcription readout; actives raise or lower the signal. The procedure, abridged: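 Transiently transfected HepG2 cells carrying cis-element reporter units, dosed 24 hours. Reporter mRNA quantified by RT-PCR, fluorescent primer extension, HpaI digestion and capillary electrophoresis. Bidirectional fitting relative to DMSO.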

The nature of test [5]: ATG_M_06_CIS: Attagene CIS-FACTORIAL HepG2 Assay for M06 Transcription Factor (Internal Marker) (AID 2282950). To be noted: HepG2 Attagene CIS-FACTORIAL M06 internal marker reporter; actives raise or lower the signal. Summed up:
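Fluorescence-labelled RT-PCR products from cis-promoter reporter units, cut with HpaI and resolved by capillary electrophoresis, give the signal. Cells are human HepG2, dosed for 24 h. Serves as background control, fitted relative to DMSO.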

For test [6], the target named is Hypoxia-inducible factor 1-alpha (Homo sapiens) (UniProt Q16665). Put plainly: ATG_HIF1a_CIS: Attagene CIS-FACTORIAL HepG2 Assay for human Hypoxia Inducible Factor 1 (HIF1A) (AID 2282951). To be noted: HepG2 Attagene cis-factorial HIF1a reporter transcription; actives raise or lower the signal. The procedure, abridged:
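Transient MRTU transfection of human HepG2 liver cells, 24 h compound treatment, then total RNA isolation, oligo(dT) reverse transcription, PCR amplification, fluorescent labelling and capillary electrophoresis of reporter fragments. Gain or loss relative to DMSO.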

Test [7] has as its target Hepatocyte nuclear factor 6 (Homo sapiens) (UniProt Q9UBC0). Put plainly: ATG_HNF6_CIS: Attagene CIS-FACTORIAL HepG2 Assay for human Hepatocyte Nuclear Factor 6 (HNF6) (AID 2282952). To be noted: HepG2 Attagene cis-factorial HNF6 reporter transcription; actives raise or lower the signal. The procedure, abridged: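 HepG2 cells transiently transfected with cis-element-driven multiplexed reporter units measuring endogenous transcription factor activity. After 24 h exposure, reporter mRNA quantified by RT-PCR, FAM-labelled fragments and capillary electrophoresis; bidirectional fitting versus DMSO.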

Test [8] addresses Heat shock factor protein 1 (Homo sapiens) (UniProt Q00613). The test can be described thus: ATG_HSE_CIS: Attagene CIS-FACTORIAL HepG2 Assay for human Heat Shock Transcription Factor 1 (HSE) (AID 2282953). To be noted: HepG2 HSE cis-reporter, Attagene RNA transcription; actives raise or lower the signal. The procedure, abridged: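 After a 24 h incubation with test chemical, transfected HepG2 cells were harvested for RNA; reporter transcripts were measured by RT-PCR and capillary electrophoresis. Values reflect gain or loss of signal relative to DMSO.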

Test [9] in a line: ATG_MRE_CIS: Attagene CIS-FACTORIAL HepG2 Assay for human Metal Responsive Element (MRE) (AID 2282954). The conditions noted are these: HepG2 MRE cis-reporter transcription, Attagene multiplex; actives raise or lower the signal. Summed up: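 HepG2 cells transiently transfected with multiple cis-element reporter units measure endogenous MTF1-driven transcription. After 24 h compound exposure, reporter mRNA is quantified by RT-PCR with 6-FAM labelling, HpaI digestion and capillary electrophoresis; bidirectional fits versus DMSO.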

In test [10] the target is Paired box protein Pax-6 (Homo sapiens) (UniProt P26367). Put plainly: ATG_Pax6_CIS: Attagene CIS-FACTORIAL HepG2 Assay for human Paired Box 6 (PAX6) (AID 2282956). To be noted: HepG2 CIS-FACTORIAL PAX6 reporter transcription, RNA readout; actives raise or lower the signal. Summed up:
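HepG2 cells transiently transfected with cis-promoter-driven multiplexed reporter units sensing endogenous transcription factor activity; 24 h chemical exposure. Reporter mRNA quantified by RT-PCR, 6-FAM labelling, HpaI digestion and capillary electrophoresis; bidirectional fit versus DMSO baseline.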

Test [11] can be described thus: ATG_PXRE_CIS: Attagene CIS-FACTORIAL HepG2 Assay for human Pregnane X Receptor Element (PXRE) (AID 2282957). To be noted: HepG2 Attagene CIS-FACTORIAL PXRE reporter, mRNA; actives raise or lower the signal. Summed up:
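HepG2 cells transiently transfected with cis-element-driven multiplexed reporter units; after 24 h chemical exposure, reporter mRNA measured by RT-PCR, 6-FAM labelling, HpaI digestion and capillary electrophoresis. Bidirectional fitting relative to DMSO.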

A short description of test [12]: ATG_PPRE_CIS: Attagene CIS-FACTORIAL HepG2 Assay for human Peroxisome Proliferator-activated Response Element (PPRE) (AID 2282958). The conditions noted are these: HepG2 PPRE cis-element reporter, Attagene transcription factor profiling; actives raise or lower the signal. The procedure, abridged: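 HepG2, transient MRTU transfection (cis promoter elements, endogenous TFs). 24 h dosing. RNA → oligo(dT) RT → PCR → 6-FAM primer extension → HpaI digest → CE. Bidirectional fit vs DMSO.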

The nature of test [13]: ATG_RORE_CIS: Attagene CIS-FACTORIAL HepG2 Assay for human RAR-related Orphan Receptor Element (RORE) (AID 2282959). To be noted: HepG2 Attagene cis-factorial RORE reporter, mRNA; actives raise or lower the signal. The procedure, abridged: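 Transient MRTU transfection of human HepG2 liver cells (FuGene 6); 24 h compound exposure; TriZol RNA, oligo(dT) RT, PCR, FAM labeling, HpaI cut, CE fragment analysis. DMSO = negative control/baseline.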

Test [14] can be described thus: ATG_Sox_CIS: Attagene CIS-FACTORIAL HepG2 Assay for human SRY-box transcription factor (SOX) (AID 2282960). To be noted: HepG2 Attagene cis-factorial SOX reporter, mRNA; actives raise or lower the signal. The procedure, abridged: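 Endogenous factor activity in human liver HepG2 cells carrying transfected cis-regulated reporter units. RNA taken 24 h post-dose, reverse-transcribed, PCR-amplified and sized by capillary electrophoresis. Gain or loss of signal fitted relative to DMSO.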

The target of test [15] is Transcription factor Sp1 (Homo sapiens) (UniProt P08047). Put plainly: ATG_Sp1_CIS: Attagene CIS-FACTORIAL HepG2 Assay for human Specificity Protein 1 (Sp1) (AID 2282961). The conditions noted are these: HepG2 Sp1 cis-reporter transcription, actives raise or lower the signal. Summed up: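 Transient MRTU-transfected HepG2, 24 h compound exposure. Total RNA → oligo(dT) RT → PCR of reporter → 6-FAM primer extension → HpaI digest → CE. Endpoint fitted both directions vs DMSO.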

Test [16] is described as follows: ATG_SREBP_CIS: Attagene CIS-FACTORIAL HepG2 Assay for human Sterol Regulatory Element Binding (SREBP) (AID 2282962). To be noted: HepG2 Attagene cis-factorial SREBP reporter, mRNA; actives raise or lower the signal. The procedure, abridged: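 HepG2 cells transiently transfected with multiplexed cis-promoter reporter units sensing endogenous transcription factors; reporter mRNA measured 24 h after dosing by RT-PCR, 6-FAM labeling, HpaI digestion and capillary electrophoresis. Bidirectional fit versus DMSO.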

The target of test [17] is Signal transducer and activator of transcription 3 (Homo sapiens) (UniProt P40763). Put plainly: ATG_STAT3_CIS: Attagene CIS-FACTORIAL HepG2 Assay for human Signal Transducer and Activator of Transcription 3 (STAT3) (AID 2282963). The conditions noted are these: HepG2, Attagene cis-factorial STAT3 reporter transcription; actives raise or lower the signal. The procedure, abridged:
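HepG2 cells transiently transfected with cis-element-driven multiple reporter transcription units; after 24 h chemical exposure, reporter mRNA measured by RT-PCR, 6-FAM primer-extension labelling, HpaI digestion and capillary electrophoresis. Bidirectional fitting versus DMSO baseline.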

Test [18] can be described thus: ATG_M_32_CIS: Attagene CIS-FACTORIAL HepG2 Assay for M32 Transcription Factor (Internal Marker) (AID 2282949).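 Note: background control marker of the multiplexed CIS panel rather than a real target.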 To be noted: HepG2 Attagene cis-factorial M32 reporter, mRNA; actives raise or lower the signal. Summed up:
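Internal background marker read-out: RT-PCR/capillary electrophoresis fluorescence of reporter transcripts from transiently transfected HepG2 cells after 24 h chemical exposure. Activity fitted bidirectionally relative to DMSO negative control.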

The nature of test [19]: ATG_PBREM_CIS: Attagene CIS-FACTORIAL HepG2 Assay for human Phenobarbital-responsive Enhancer Module (PBREM) (AID 2282955). To be noted: HepG2 PBREM cis-reporter, Attagene multiplexed transcription; actives raise or lower the signal. The procedure, abridged: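 Endogenous transcription factors in human liver HepG2 cells drive a PBREM cis-element reporter, whose transcript level after 24 h treatment is quantified by RT-PCR with capillary electrophoresis; activity fitted in both directions against DMSO.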

A short description of test [20]: ATG_TA_CIS: Attagene CIS-FACTORIAL HepG2 Assay for human TA Basal Promoter (AID 2282964). To be noted: HepG2 Attagene CIS-factorial TA basal promoter reporter; actives raise or lower the signal. The procedure, abridged:
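Multiplexed mRNA reporter assay, HepG2, 24 h. Reporter cDNA amplified, 6-FAM primer-extended, HpaI-cut, CE-sized; DMSO = negative control and baseline.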

Chain of Paired box protein Pax-6 (Homo sapiens) (P26367 whole entry, looked up): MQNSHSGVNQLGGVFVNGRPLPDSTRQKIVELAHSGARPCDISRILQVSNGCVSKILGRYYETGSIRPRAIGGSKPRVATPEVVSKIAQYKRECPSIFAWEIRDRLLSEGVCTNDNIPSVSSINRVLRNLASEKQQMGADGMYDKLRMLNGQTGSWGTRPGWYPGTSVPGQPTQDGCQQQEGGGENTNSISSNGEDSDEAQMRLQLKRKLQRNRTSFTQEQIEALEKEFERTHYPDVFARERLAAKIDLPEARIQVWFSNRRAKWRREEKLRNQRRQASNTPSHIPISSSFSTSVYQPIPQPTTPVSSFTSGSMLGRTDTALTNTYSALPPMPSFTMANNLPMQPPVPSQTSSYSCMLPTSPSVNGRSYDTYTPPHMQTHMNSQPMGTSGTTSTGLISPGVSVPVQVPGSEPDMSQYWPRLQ
Chain of Heat shock factor protein 1 (Homo sapiens) (Q00613 whole entry, looked up): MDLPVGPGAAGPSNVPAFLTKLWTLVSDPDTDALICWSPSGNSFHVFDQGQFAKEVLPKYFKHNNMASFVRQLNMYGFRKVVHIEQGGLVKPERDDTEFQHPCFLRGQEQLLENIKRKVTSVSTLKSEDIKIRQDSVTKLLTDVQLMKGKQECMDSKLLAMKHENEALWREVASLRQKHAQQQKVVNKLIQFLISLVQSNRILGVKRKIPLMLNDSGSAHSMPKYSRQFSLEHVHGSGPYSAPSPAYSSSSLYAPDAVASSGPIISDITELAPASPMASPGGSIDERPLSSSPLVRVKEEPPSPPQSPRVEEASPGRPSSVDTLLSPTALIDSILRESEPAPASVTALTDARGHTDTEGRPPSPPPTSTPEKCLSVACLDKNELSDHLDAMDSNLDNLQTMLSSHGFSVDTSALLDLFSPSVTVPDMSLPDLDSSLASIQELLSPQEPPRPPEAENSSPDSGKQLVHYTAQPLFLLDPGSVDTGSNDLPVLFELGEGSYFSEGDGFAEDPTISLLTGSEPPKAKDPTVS
Chain of Transcription factor Sp1 (Homo sapiens) (P08047 whole entry, looked up): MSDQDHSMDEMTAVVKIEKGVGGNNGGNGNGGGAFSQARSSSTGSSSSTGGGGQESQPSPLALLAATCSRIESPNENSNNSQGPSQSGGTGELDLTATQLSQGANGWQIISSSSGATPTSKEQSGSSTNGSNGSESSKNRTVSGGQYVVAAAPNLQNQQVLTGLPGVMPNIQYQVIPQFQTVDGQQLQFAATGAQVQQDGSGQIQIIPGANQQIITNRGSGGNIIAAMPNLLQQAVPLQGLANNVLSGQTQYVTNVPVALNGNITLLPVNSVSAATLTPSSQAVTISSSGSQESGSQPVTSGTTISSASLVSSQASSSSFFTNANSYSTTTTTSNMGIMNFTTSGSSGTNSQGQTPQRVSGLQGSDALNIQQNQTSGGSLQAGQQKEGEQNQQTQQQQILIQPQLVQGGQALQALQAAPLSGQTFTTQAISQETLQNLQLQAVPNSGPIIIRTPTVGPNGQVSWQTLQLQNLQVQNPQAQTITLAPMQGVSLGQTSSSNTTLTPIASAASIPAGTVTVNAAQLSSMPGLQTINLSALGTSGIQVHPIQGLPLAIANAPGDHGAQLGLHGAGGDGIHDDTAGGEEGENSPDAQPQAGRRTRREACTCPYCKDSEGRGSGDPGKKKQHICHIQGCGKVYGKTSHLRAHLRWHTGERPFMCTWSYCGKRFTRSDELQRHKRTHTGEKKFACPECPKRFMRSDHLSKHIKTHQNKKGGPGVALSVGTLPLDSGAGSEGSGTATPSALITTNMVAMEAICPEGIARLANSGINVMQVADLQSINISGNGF
Chain of Bile acid receptor (Homo sapiens) (Q96RI1 whole entry, looked up): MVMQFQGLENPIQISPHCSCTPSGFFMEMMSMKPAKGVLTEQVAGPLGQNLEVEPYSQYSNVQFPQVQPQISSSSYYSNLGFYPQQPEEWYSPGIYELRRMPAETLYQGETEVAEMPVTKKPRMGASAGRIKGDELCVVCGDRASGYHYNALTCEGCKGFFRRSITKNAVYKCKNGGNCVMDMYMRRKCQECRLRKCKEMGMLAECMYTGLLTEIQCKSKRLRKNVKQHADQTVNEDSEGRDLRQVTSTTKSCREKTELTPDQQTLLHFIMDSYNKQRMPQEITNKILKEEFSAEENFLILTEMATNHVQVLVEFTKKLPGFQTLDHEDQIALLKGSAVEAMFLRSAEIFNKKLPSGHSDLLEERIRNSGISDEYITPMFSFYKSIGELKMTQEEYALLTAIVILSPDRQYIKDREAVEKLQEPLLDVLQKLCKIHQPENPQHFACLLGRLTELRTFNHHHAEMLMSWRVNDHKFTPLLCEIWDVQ
Chain of Signal transducer and activator of transcription 3 (Homo sapiens) (P40763 whole entry, looked up): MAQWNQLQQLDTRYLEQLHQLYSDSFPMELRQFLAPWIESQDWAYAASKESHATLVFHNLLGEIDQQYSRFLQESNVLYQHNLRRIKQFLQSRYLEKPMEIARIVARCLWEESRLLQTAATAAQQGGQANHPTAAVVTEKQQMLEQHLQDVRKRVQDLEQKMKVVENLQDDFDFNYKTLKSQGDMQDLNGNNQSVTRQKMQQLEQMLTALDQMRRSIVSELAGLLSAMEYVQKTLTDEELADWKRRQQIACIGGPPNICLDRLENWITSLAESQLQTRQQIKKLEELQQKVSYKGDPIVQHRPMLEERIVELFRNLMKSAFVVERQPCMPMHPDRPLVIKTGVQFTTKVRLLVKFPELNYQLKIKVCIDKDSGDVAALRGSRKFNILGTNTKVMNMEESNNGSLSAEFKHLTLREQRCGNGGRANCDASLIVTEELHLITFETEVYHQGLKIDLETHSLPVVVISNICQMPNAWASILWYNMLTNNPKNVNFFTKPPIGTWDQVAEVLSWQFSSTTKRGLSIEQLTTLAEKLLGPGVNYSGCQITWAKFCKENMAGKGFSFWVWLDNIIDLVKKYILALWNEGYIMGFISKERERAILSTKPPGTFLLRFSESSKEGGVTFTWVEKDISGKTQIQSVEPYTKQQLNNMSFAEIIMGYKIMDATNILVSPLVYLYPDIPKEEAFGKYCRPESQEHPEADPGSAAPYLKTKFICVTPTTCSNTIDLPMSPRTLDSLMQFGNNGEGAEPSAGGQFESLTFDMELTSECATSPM
Chain of Hepatocyte nuclear factor 6 (Homo sapiens) (Q9UBC0 whole entry, looked up, the tested form may be a part): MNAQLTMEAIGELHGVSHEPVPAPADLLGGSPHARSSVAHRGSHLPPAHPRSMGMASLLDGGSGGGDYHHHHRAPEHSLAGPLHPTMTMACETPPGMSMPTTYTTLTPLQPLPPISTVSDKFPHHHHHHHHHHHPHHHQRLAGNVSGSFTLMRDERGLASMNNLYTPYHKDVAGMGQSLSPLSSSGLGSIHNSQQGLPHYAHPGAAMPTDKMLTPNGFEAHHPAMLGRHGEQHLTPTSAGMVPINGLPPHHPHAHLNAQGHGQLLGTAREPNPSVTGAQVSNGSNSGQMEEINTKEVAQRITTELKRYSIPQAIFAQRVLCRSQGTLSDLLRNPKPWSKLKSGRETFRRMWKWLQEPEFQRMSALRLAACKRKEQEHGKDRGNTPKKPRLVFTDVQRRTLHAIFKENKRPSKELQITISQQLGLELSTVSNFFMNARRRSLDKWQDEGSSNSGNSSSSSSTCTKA
Chain of Hypoxia-inducible factor 1-alpha (Homo sapiens) (Q16665 whole entry, looked up, the tested form may be a part): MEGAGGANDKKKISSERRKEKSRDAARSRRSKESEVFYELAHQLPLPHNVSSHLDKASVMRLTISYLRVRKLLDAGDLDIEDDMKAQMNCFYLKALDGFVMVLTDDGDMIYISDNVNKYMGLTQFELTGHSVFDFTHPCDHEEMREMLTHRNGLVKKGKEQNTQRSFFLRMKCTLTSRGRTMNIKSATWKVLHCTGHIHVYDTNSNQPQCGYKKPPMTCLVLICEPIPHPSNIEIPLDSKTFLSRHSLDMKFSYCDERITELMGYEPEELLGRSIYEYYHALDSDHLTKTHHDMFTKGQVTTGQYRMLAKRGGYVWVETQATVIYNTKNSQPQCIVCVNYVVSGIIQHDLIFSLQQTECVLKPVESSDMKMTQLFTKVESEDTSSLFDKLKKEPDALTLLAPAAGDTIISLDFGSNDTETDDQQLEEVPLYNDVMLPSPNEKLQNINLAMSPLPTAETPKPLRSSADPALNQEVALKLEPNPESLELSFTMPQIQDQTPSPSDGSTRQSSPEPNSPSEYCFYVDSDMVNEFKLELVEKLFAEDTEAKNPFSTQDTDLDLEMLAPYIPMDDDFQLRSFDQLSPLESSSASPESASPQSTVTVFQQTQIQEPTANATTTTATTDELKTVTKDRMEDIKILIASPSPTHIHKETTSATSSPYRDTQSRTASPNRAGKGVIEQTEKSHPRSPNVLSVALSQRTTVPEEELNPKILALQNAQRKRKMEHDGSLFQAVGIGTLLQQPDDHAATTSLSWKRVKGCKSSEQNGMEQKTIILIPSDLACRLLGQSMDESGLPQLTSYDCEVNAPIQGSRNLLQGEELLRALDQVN

On to `Cc1cc(C)c(C=O)c(C)c1`, for which the result in [1], in test [2], in test [3], in test [4], in test [5] and in test [6] was inactive. The call in test [7], in test [8], in test [9], in test [10], in [12] and in test [13] was inactive. For the same compound, the compound was called inactive in [14], in [15], in test [16] and in test [17]. In addition, the AC50 in test [11] is 1.61 µM (active).
For the compound `C=C(C)C(=O)OCC(O)COc1ccc(C(C)(C)c2ccc(OCC(O)COC(=O)C(=C)C)cc2)cc1` (stereo not drawn), the result in test [1], in [2], in [18], in [5], in test [7] and in test [19] was inactive. In addition, the compound was called inactive in test [13], in test [15] and in test [17]. The AC50 was 27 µM (active) in test [4]; 31.1 µM (active) in test [6]; 46.9 µM (active) in test [8]; 52.7 µM (active) in test [9]; 2.17 µM (active) in test [11]; 14.7 µM (active) in test [12]. Also, the AC50 in test [14] was 65 µM (active); in test [16], 51 µM (active); in [20], 28.3 µM (active).
In the case of `CN(C)c1ccc2nc3ccc(=[N+](C)C)cc-3sc2c1`, the result in test [1], in test [2], in test [3], in test [18], in test [5] and in [7] was inactive. Further, the call in test [8], in [19], in test [10], in test [13], in test [14] and in test [15] was inactive. Moreover, the compound was called inactive in [16] and in [17]. Besides, the AC50 in test [4] is 41.6 µM (active); in test [11], 3.95 µM (active).
`CC(CCC(=O)O)(c1ccc(O)cc1)c1ccc(O)cc1`: the result in [1], in [2], in test [3], in test [4], in test [18] and in test [5] was inactive. The call in [7], in [8], in [19], in test [10], in test [12] and in [13] was inactive. In addition, the compound was classed as inactive in test [15], in [16], in [17] and in test [20]. Besides, the AC50 in test [11] is 27.5 µM (active).
